# Screening results as filed in PubChem.
# VDR inhibitor – inhibitors of human vitamin D receptor; Potency, µM, without a hit: max response, negative = inhibition, actives largely listed as inhibitors; P11473; VDR-SRC2-3 peptide fluorescence polarization, 2 h; AID 504847; 400,000 compounds, 0.93% hits; note: potency is the fitted concentration of half-maximal effect
# Target sequence (P11473 whole entry, looked up): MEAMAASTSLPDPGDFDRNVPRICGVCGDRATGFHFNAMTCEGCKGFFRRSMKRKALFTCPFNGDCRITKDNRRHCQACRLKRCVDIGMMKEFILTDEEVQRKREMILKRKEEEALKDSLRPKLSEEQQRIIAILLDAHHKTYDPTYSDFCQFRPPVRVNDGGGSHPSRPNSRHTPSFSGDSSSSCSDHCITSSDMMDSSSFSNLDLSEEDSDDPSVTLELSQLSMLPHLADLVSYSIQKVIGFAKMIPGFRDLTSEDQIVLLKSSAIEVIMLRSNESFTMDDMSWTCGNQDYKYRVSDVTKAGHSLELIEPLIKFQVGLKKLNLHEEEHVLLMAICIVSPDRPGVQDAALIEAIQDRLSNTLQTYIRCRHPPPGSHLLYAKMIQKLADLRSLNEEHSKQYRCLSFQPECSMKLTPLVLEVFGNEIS
#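 Measured by FP: displacement of SRC2-3 coactivator peptide from VDR by library compounds, following a two-hour ambient incubation.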
# PLK1 PBD inh – inhibitors of human PLK1 polo-box domain binding | AID 720504 | P53350 | Plk1 PBD binding of FITC phosphopeptide, fluorescence polarization | 360,000 compounds, 2.8% hits | Potency, µM, inactives show max response, negative = inhibition, actives largely listed as inhibitors; note: potency is the fitted concentration of half-maximal effect; series mostly up to about 57 µM; nearly all actives have a fitted effect of over 65% in size
# Sfp PPTase inh – Sfp phosphopantetheinyl transferase inhibition | Biochemical Sfp PPTase activity, qHTS | Q9F4F7 | 310,000 compounds, 3.5% hits | Potency, µM, inactives show largest response in the series, negative = inhibition, usual class: inhibitors | AID 1490;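 note: the enzyme is Sfp with the accession as filed and its product quenches rhodamine fluorescence; potency is the fitted concentration of half-maximal effect; 0% = enzyme reaction without inhibitor and -100% = no enzyme wells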
#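 Compounds were incubated with enzyme (final 15 nM) for 15 min at room temperature before substrate addition started the reaction. Fluorescence at 525 nm excitation, 598 nm emission was recorded immediately and after 30 minutes.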
# CCT modulator – cytosolic chaperonin activity modulation; purified chaperonin ATPase assay, HTRF ADP detection, 30 min; activity change, % (test concentration not listed), hits read low; 360,000 compounds, 0.3% hits; AID 651819; in the data active = activity change below about -30%
#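 TRiC at 40 or 20 nM final (batch-dependent) in 30 mM Tris pH 7.4, 100 mM KCl, 5 mM MgCl2, 1 mM DTT, with compound at single 76 uM and 10 uM ATP, 30 min at 37 deg C. ADP detected by HTRF Transcreener, 665/615 ratio.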
# MmCpn inh – inhibitors of Methanococcus maripaludis chaperonin TRiC (MmCpn). purified Mm-Cpn ATPase, ADP Transcreener TR-FRET. Potency, µM (highest dose often 76.9 µM), for the others: top-dose activity, negative = inhibition, most hits filed as inhibitors. 330,000 compounds, 0.031% hits; note: potency is the fitted concentration of half-maximal effect; nearly all actives have a fitted effect of over 80% in size
#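 ATPase turnover read by TR-FRET ADP competition (Eu cryptate antibody/ADP-d2, 665/590 nm): 10uM ATP final, 25nM Mm-CPN final, 30 min 37degC after 10-min compound preincubation, pH 7.4 Tris/KCl/MgCl2/DTT buffer.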
# G9a block – blocks human histone lysine methyltransferase G9a; G9a H3K9 monomethylation, AlphaScreen, 2 h; 350,000 compounds, 8.8% hits; AID 504332; Q96KQ7; Potency, µM (titrated, usually from 102 µM), without a hit: at the highest dose activity, negative = inhibition, actives largely listed as inhibitors; note: potency is the fitted concentration of half-maximal effect; nearly all actives have a fitted effect of over 75% in size
#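 Signal arises when biotinylated H3K9 peptide, once monomethylated, bridges streptavidin donor and antibody-captured acceptor beads. Enzyme at 20 nM was preincubated 15 min with test compounds; peptide 500 nM and SAM 20 uM then reacted for 2 h.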
# An asterisk follows results filed as active; ? = inconclusive; · = no result shown; [ ] = remark or other dose. Hits are enriched below; roughly 10% of the tested compounds scored in any of these assays. Unless noted, calls come from the whole dose curve; as a rule, active = well fitted curve in the direction sought with a large enough effect; inconclusive = small, poorly fitted or top-dose-only effect, or another doubt; inactive = no such curve, though single readings can be large; an effect the other way counts as inactive or inconclusive. Unless noted, % is set by controls: 0 for no effect and ±100 for the full control effect.
SMILES,VDR inhibitor,PLK1 PBD inh,Sfp PPTase inh,CCT modulator,MmCpn inh,G9a block
CCOc1ccccc1NC(=O)c1c(NC(=O)c2cccc(C)c2)sc2c1CCC2,-6%,·,·,·,·,2%[59 µM]
Cc1[nH]c2ccc(C(=O)OC(C)C(=O)N(C)c3ccccc3)cc2c1C (stereo not drawn),3%,-2%,·,1,-1%,1%[0.501 µM]
CCc1nnc(NC(=O)C2CC(=O)N(c3ccc(C)cc3)C2)s1 (stereo not drawn),-11%,-25%,50µM*,-2,0%,?
CC1=C(C(=O)O)N2C(=O)C(NC(=O)C(N)c3ccc(O)cc3)C2SC1 (stereo not drawn),?,·,-82%,·,·,-29%[2.33 µM]
COc1cc(/C=C2\SC(=Nc3ccc(Cl)c(C(=O)O)c3)NC2=O)c(Br)c(Br)c1O,?,71%,8%,-1,2%,32µM*
C#CCOc1ccccc1CNc1ccccc1,-3%,-6%,5%,1,-1%,2%[59 µM]
O=c1[nH]cnc2scc(-c3cccs3)c12,5%,-1%,5%,-9,-12%,4%[59 µM]
Cc1ccc(CNC(=O)CCCCCn2c(=O)c3sccc3n(CC(=O)C(C)(C)C)c2=O)cc1,-7%,·,·,·,·,-4%[59 µM]
Cc1cccc(N(CC(=O)N(C)Cc2ccccc2)S(=O)(=O)c2ccccc2)c1C,-8%,·,·,·,·,-44%[59 µM]
N#CC1=C(N)C(C#N)(C#N)C(c2ccncc2)C2CN(C(=O)OCc3ccccc3)CC=C12 (stereo not drawn),?,-14%,17%,1,-1%,16µM*
C=CCN(C)CC/C=C1\c2ccccc2CSc2ccccc21,3%,1%,11%,-1,0%,-15%[59 µM]
Cc1ccccc1OCCSc1nc(C)c(Cc2ccccc2)c(=O)[nH]1,29%,·,·,·,·,-23%[59 µM]
Cc1oc2ncn(C)c(=O)c2c1C(=O)NCc1ccccc1,11%,·,·,·,·,-7%[59 µM]
Cc1cc(C)c2cc(C(c3nnnn3C3CCCC3)N3CCOCC3)c(=O)[nH]c2c1 (stereo not drawn),-13%,0%,56µM*,2,-1%,-28%[59 µM]
COc1ccc(OC)c2c1nc1n2CCS1,?,-30%,-21%,-1,-1%,1.8µM*
O=C(OCCN1C(=O)c2cccc3c(N4CCOCC4)ccc(c23)C1=O)c1ccc(Cl)cc1Cl,7%,19µM*,9%,2,-1%,288%[59 µM]
O=C1Nc2ccccc2C(=O)N2CCC[C@@H]12,-1%,·,0%,·,·,·
Cc1ccc(C)c(N(CC(N)=O)S(C)(=O)=O)c1,?,27µM*,14%,-6,1%,24%[59 µM]
COc1cccc(-n2c(Cc3cc(=O)[nH]c(=O)[nH]3)nnc2SCc2cccnc2)c1,-6%,-7%,4%,0,4%,50µM*
Cc1cccc(CSc2nc(-c3cccc(C)c3)nc3c2Cc2c(CO)cnc(C)c2O3)c1,9%,·,·,·,·,-8%[59 µM]
CC(C)NC(=O)c1ccc(Cn2c(=O)c3cccn3c3cccnc32)cc1,-3%,·,·,·,·,7%[59 µM]
O=C(NCCN1CCN(c2ccccc2)CC1)c1ccccc1F,-21%,24µM*,4%,-1,3%,-47%
Cn1nc(Oc2ncc(C(F)(F)F)cc2Cl)cc1C(F)(F)F,-26%,27µM*,12%,0,3%,0%
COc1ccccc1C(=O)Nc1ccc2nc(SCC(=O)N3CCCC3)sc2c1,16%,·,·,·,·,8%[59 µM]
O=C(CSc1nnc(-c2cccc(F)c2)c(-c2cccc(F)c2)n1)NC1CCCCC1,15%,·,·,·,·,3%[59 µM]
COc1ccc(CNC(=O)CCS(=O)(=O)c2cc(Br)cc3c2N(C(C)=O)C(C)C3)cc1 (stereo not drawn),-14%,·,·,·,·,-25%[59 µM]
CCC1(c2ccccc2)NC(=O)N(CC(=O)NNC(=O)c2ccc(F)cc2)C1=O (stereo not drawn),-30%,-6%,·,-1,1%,6.3µM*
COC(=O)/C=C1\C(=O)N(c2nc3ccccc3s2)C(=S)N1c1ccc(F)cc1,11%,4%,-3%,-2,-1%,71µM*
CC1CCN(c2ccc3nnc(CCC(=O)Nc4cccc(F)c4)n3n2)CC1,-23%,27µM*,-2%,1,0%,-10%
